This is an account of results in ChEMBL document CHEMBL3433997, “St. Jude Leishmania screening dataset” (2016).

Molecules are shown by their SMILES.

One test concerns the target Hexose transporter 1 (Plasmodium falciparum) (UniProt O97467). As to the kind of experiment: ST_JUDE_LEISH: Cytotoxicity at 2uM final concentration against transgenic Leishmania Mexicana promastigotes LmPfHT that are glucose transport deficient and complemented with the Plasmodium falciparum hexose transporter. Activity is measured by DNA content using SYBR green in vitro. In kind it is functional.
One may read the inhibition as the change of the read-out against control, counted positive when it falls. As to `N=c1c2c(n(Cc3cccc(Cl)c3)c3c1CCC3)CCCC2`, the inhibition was determined as 49.2%.

In the case of `COc1ccc(F)cc1-c1ccc(C(=O)N2CCCN(c3ccc(C(F)(F)F)cn3)CC2)cc1`, the inhibition came out at 1.75%.

`CCCCCCCN1CCC(CCNc2ccnc3ccc(OC)cc23)CC1`: the inhibition turned out to be 2.47%.

For `CN1CCCN(Cc2ccc(-c3cccc(NC(=O)c4cccc(F)c4)c3)cc2)CC1`, the inhibition came to 9.38%.

As for `N#Cc1ccc(N2CCN(Cc3cccc(-c4cccc(-c5nc6cc(F)ccc6[nH]5)c4)c3)CC2)nc1`, the inhibition stood at 5.99%.

`Cc1nc(NC(=N)N)nc2ccc(C(C)(C)C)cc12`: the inhibition worked out at 0.81%.

With `CCCC(=O)Nc1ccc(OCCCCN(CC(C)(C)C)c2ccc(C#N)c(C(F)(F)F)c2)cc1`, the inhibition was 1.02%.

`Cc1ccc(NC(=O)Nc2ccc(S(=O)(=O)c3ccc(NC(=O)Nc4ccc(C)c(Cl)c4)cc3)cc2)cc1Cl`: the inhibition was -0.49%.

With `O=C(Nc1ccc2c(c1)CCN2C1CCN(Cc2cccc(C(F)(F)F)c2)C1)c1ccco1` (stereo not given), the inhibition came out at 0.28%.

As for `Cc1cnc(C[S+]([O-])c2nc3cc(C(F)(F)F)ccc3[nH]2)cc1OCc1ccccc1` (stereo not given), the inhibition turned out to be 4.95%.

As to `O=C(Cc1ccc(Cl)cc1)Nc1cc(Cl)ccc1Cn1cnc(N2CCNCC2)cc1=O`, the inhibition is -0.28%.

Regarding `Cc1cccc(C(=O)Nc2ccnc(N(C)CCCN(C)Cc3cccc(C#N)c3)c2)c1`, the inhibition came to 4.86%.

As to `Cc1cc(Nc2ncc(C#N)c(Nc3ccccc3C(N)=O)n2)ccc1N1CCN(C)CC1`, the inhibition worked out at 78.8%.

With `Cc1nc(-c2cccc(Nc3nccc(NCC(O)c4cccc(C(F)(F)F)c4)n3)c2)cs1` (stereo not given), the inhibition was determined as 0.83%.

`O=C(/C=C/c1ccc(Cl)cc1)NCCCCCN1CCCC(C(=O)Nc2ccc(Cl)cc2)C1` (stereo not given): the inhibition was determined as 5.61%.

Consider `c1ccc(-c2n[nH]cc2Nc2ccnc3ccccc23)nc1`, for which the inhibition came out at 3.76%.

As to `CNCCNCc1cccc(-c2ccc(-c3nc4cccc(C)c4[nH]3)cc2)c1`, the inhibition is -3.38%.

In the case of `CCCCCN1CCCC1CNS(=O)(=O)c1cccc(C(=O)Nc2cccc(C(F)(F)F)c2)c1` (stereo not given), the inhibition came to 6.76%.

Turning to `COc1cccc2cc(C(=O)N[C@@H](CC(C)C)C(=O)N[C@H](C=NN3CCOC3=O)CC(C)C)oc12`, the inhibition was 4.14%.

With `COc1ccc(Cl)cc1N1CCN(CCCNC(=O)c2ccc(-c3nc4cc(Cl)c(C)cc4[nH]3)c(F)c2)CC1`, the inhibition is 0.19%.

With `CC1(C)NC(N)=NC(=N)N1OCOc1cc(Cl)c(Cl)cc1Cl`, the inhibition was found to be 0.84%.

For the compound `O=C(NC1CCC(N2CCC(c3ccccc3C(F)(F)F)CC2)CC1)c1cc2ccccc2[nH]1` (stereo not given), the inhibition came out at 5.68%.

For the compound `COc1cc2c(cc1N1CC(C)NC(C)C1)N(C(=O)c1ccc(-c3ccc(-c4ncc[nH]4)cc3C)cc1)CC2` (stereo not given), the inhibition amounted to 1.1%.

For the compound `CC(C)C[C@@H](CNC[C@H](CC(C)C)NC(=O)OC(C)(C)C)NC(=O)OC(C)(C)C`, the inhibition is -2.4%.

Turning to `Cc1noc(C)c1-c1ccc2c(Nc3ccccc3C(C)(C)C)c(C(=O)NC3CCCC3)cnc2c1`, the inhibition is 1.46%.

With `N#CCOc1c(C2CCN(CCCCNC(=O)c3ccc(-c4ccc(C(F)(F)F)cc4)cc3)CC2)ccc2c1CCCC2`, the inhibition came out at 3.28%.

Consider `COc1cc(Nc2nccc(N3CCC(NS(=O)(=O)c4ccc(NC(C)=O)cc4)CC3)n2)cc(OC)c1OC`, for which the inhibition is -0.44%.

As to `C=CCn1c(SCC(=O)Nc2cc(C)ccc2OC)nc2sc(C)cc2c1=O`, the inhibition is 3.15%.

Turning to `CC(=O)Nc1ccc(OCCCCN(Cc2ccccc2OC(F)(F)F)c2ccc(C(F)(F)F)c(C#N)c2)c(Cl)c1`, the inhibition was determined as 4.12%.

As to `O=C(NC1CCN(Cc2ccccc2)CC1)c1ccc(-c2nc3cc4ccccc4cc3[nH]2)s1`, the inhibition was determined as 2.65%.

For the compound `CS(=O)(=O)c1ccc(CNCc2cccc(-c3cccc(-c4nc5cc(F)ccc5[nH]4)c3)c2)cc1`, the inhibition amounted to 0.6%.

Take `N=C(N)Nc1nc(-c2cc(NC(=O)C(F)(F)F)cc([N+](=O)[O-])c2)cs1`: the inhibition was 0.51%.

Regarding `C=CCOc1cccc2c1CCN(CCN1CCC(NC(=O)c3ccc(-c4ccc(Cl)cc4)cc3)CC1)C2`, the inhibition is 11.3%.

In the case of `CC(C)N1CCC(N(Cc2ccc(-c3ccc(C(F)(F)F)cc3)cc2)C(=O)Cn2c(SCc3cccc(F)c3F)cc(=O)c3ccccc32)CC1`, the inhibition worked out at 1.73%.

As to `COc1cc(Nc2nccc(N3CCC(NC(=O)Nc4ccc5c(c4)OCO5)C3)n2)cc(OC)c1OC` (stereo not given), the inhibition is 6.84%.

In the case of `O=C1COC2(CN1C1CCN(Cc3ccc(O)c(Cl)c3)C1)c1ccccc1-c1ccccc12` (stereo not given), the inhibition is 7.57%.

For the compound `COc1cccc(C(=O)NCCOc2ccccc2)c1Oc1ccccc1`, the inhibition came to 5.7%.

For `CC(C)Sc1nncc(-c2cnnc(SC(C)C)n2)n1`, the inhibition is -0.11%.

Consider `COC(=O)c1cccc(CNCc2cccc(-c3cccc(-c4nc5cccc(C)c5[nH]4)c3)c2)c1`, for which the inhibition was 8.21%.

As for `CN(C)CCn1c(=N)n(CC(O)c2ccc(Cl)c(Cl)c2)c2ccccc21` (stereo not given), the inhibition stood at 4.53%.

Another test concerns the target Glucose transporter (Leishmania mexicana) (UniProt O61059). The test can be described thus: ST_JUDE_LEISH: Cytotoxicity at 2uM final concentration against transgenic Leishmania Mexicana promastigotes LmGT2 that are glucose transport deficient and complemented with the L. Mexicana glucose transporter 2. Activity is measured by DNA content using SYBR green in vitro. It is filed as functional.
In the case of `N=c1c2c(n(Cc3cccc(Cl)c3)c3c1CCC3)CCCC2`, the inhibition was found to be 20.4%.

Take `COc1ccc(F)cc1-c1ccc(C(=O)N2CCCN(c3ccc(C(F)(F)F)cn3)CC2)cc1`: the inhibition amounted to 4.03%.

On to `CCCCCCCN1CCC(CCNc2ccnc3ccc(OC)cc23)CC1`, for which the inhibition is 0.79%.

Turning to `CN1CCCN(Cc2ccc(-c3cccc(NC(=O)c4cccc(F)c4)c3)cc2)CC1`, the inhibition amounted to 7.57%.

In the case of `N#Cc1ccc(N2CCN(Cc3cccc(-c4cccc(-c5nc6cc(F)ccc6[nH]5)c4)c3)CC2)nc1`, the inhibition came to 3.65%.

On to `Cc1nc(NC(=N)N)nc2ccc(C(C)(C)C)cc12`, for which the inhibition amounted to 1.22%.

Regarding `CCCC(=O)Nc1ccc(OCCCCN(CC(C)(C)C)c2ccc(C#N)c(C(F)(F)F)c2)cc1`, the inhibition was found to be 0.8%.

With `Cc1ccc(NC(=O)Nc2ccc(S(=O)(=O)c3ccc(NC(=O)Nc4ccc(C)c(Cl)c4)cc3)cc2)cc1Cl`, the inhibition amounted to 1.78%.

In the case of `O=C(Nc1ccc2c(c1)CCN2C1CCN(Cc2cccc(C(F)(F)F)c2)C1)c1ccco1` (stereo not given), the inhibition is -0.47%.

As to `Cc1cnc(C[S+]([O-])c2nc3cc(C(F)(F)F)ccc3[nH]2)cc1OCc1ccccc1` (stereo not given), the inhibition was determined as 2.76%.

Turning to `O=C(Cc1ccc(Cl)cc1)Nc1cc(Cl)ccc1Cn1cnc(N2CCNCC2)cc1=O`, the inhibition amounted to 2.2%.

On to `Cc1cccc(C(=O)Nc2ccnc(N(C)CCCN(C)Cc3cccc(C#N)c3)c2)c1`, for which the inhibition is 2.02%.

Consider `Cc1cc(Nc2ncc(C#N)c(Nc3ccccc3C(N)=O)n2)ccc1N1CCN(C)CC1`, for which the inhibition was 65.4%.

In the case of `Cc1nc(-c2cccc(Nc3nccc(NCC(O)c4cccc(C(F)(F)F)c4)n3)c2)cs1` (stereo not given), the inhibition is -0.26%.

On to `O=C(/C=C/c1ccc(Cl)cc1)NCCCCCN1CCCC(C(=O)Nc2ccc(Cl)cc2)C1` (stereo not given), for which the inhibition was 3.7%.

Consider `c1ccc(-c2n[nH]cc2Nc2ccnc3ccccc23)nc1`, for which the inhibition turned out to be 3.97%.

For the compound `CNCCNCc1cccc(-c2ccc(-c3nc4cccc(C)c4[nH]3)cc2)c1`, the inhibition came out at 0.95%.

For the compound `CCCCCN1CCCC1CNS(=O)(=O)c1cccc(C(=O)Nc2cccc(C(F)(F)F)c2)c1` (stereo not given), the inhibition stood at 5.05%.

On to `COc1cccc2cc(C(=O)N[C@@H](CC(C)C)C(=O)N[C@H](C=NN3CCOC3=O)CC(C)C)oc12`, for which the inhibition came out at 1.9%.

With `COc1ccc(Cl)cc1N1CCN(CCCNC(=O)c2ccc(-c3nc4cc(Cl)c(C)cc4[nH]3)c(F)c2)CC1`, the inhibition worked out at 0.07%.

Turning to `CC1(C)NC(N)=NC(=N)N1OCOc1cc(Cl)c(Cl)cc1Cl`, the inhibition was determined as 6.16%.

Take `O=C(NC1CCC(N2CCC(c3ccccc3C(F)(F)F)CC2)CC1)c1cc2ccccc2[nH]1` (stereo not given): the inhibition amounted to 31.2%.

For the compound `COc1cc2c(cc1N1CC(C)NC(C)C1)N(C(=O)c1ccc(-c3ccc(-c4ncc[nH]4)cc3C)cc1)CC2` (stereo not given), the inhibition came to 3.39%.

Turning to `CC(C)C[C@@H](CNC[C@H](CC(C)C)NC(=O)OC(C)(C)C)NC(=O)OC(C)(C)C`, the inhibition is -0.19%.

Take `Cc1noc(C)c1-c1ccc2c(Nc3ccccc3C(C)(C)C)c(C(=O)NC3CCCC3)cnc2c1`: the inhibition is -0.58%.

For `N#CCOc1c(C2CCN(CCCCNC(=O)c3ccc(-c4ccc(C(F)(F)F)cc4)cc3)CC2)ccc2c1CCCC2`, the inhibition was determined as 3.28%.

With `COc1cc(Nc2nccc(N3CCC(NS(=O)(=O)c4ccc(NC(C)=O)cc4)CC3)n2)cc(OC)c1OC`, the inhibition is -0.12%.

For the compound `C=CCn1c(SCC(=O)Nc2cc(C)ccc2OC)nc2sc(C)cc2c1=O`, the inhibition was 2.13%.

Regarding `CC(=O)Nc1ccc(OCCCCN(Cc2ccccc2OC(F)(F)F)c2ccc(C(F)(F)F)c(C#N)c2)c(Cl)c1`, the inhibition was 7.95%.

With `O=C(NC1CCN(Cc2ccccc2)CC1)c1ccc(-c2nc3cc4ccccc4cc3[nH]2)s1`, the inhibition is 4.03%.

`CS(=O)(=O)c1ccc(CNCc2cccc(-c3cccc(-c4nc5cc(F)ccc5[nH]4)c3)c2)cc1`: the inhibition is -2.93%.

Consider `N=C(N)Nc1nc(-c2cc(NC(=O)C(F)(F)F)cc([N+](=O)[O-])c2)cs1`, for which the inhibition worked out at 1%.

Take `C=CCOc1cccc2c1CCN(CCN1CCC(NC(=O)c3ccc(-c4ccc(Cl)cc4)cc3)CC1)C2`: the inhibition turned out to be 9.23%.

As to `CC(C)N1CCC(N(Cc2ccc(-c3ccc(C(F)(F)F)cc3)cc2)C(=O)Cn2c(SCc3cccc(F)c3F)cc(=O)c3ccccc32)CC1`, the inhibition stood at 0.55%.

As for `COc1cc(Nc2nccc(N3CCC(NC(=O)Nc4ccc5c(c4)OCO5)C3)n2)cc(OC)c1OC` (stereo not given), the inhibition is 8.87%.

As for `O=C1COC2(CN1C1CCN(Cc3ccc(O)c(Cl)c3)C1)c1ccccc1-c1ccccc12` (stereo not given), the inhibition is 5.67%.

Regarding `COc1cccc(C(=O)NCCOc2ccccc2)c1Oc1ccccc1`, the inhibition was determined as 5.15%.

Consider `CC(C)Sc1nncc(-c2cnnc(SC(C)C)n2)n1`, for which the inhibition was 0.07%.

For the compound `COC(=O)c1cccc(CNCc2cccc(-c3cccc(-c4nc5cccc(C)c5[nH]4)c3)c2)c1`, the inhibition was found to be 6.67%.

With `CN(C)CCn1c(=N)n(CC(O)c2ccc(Cl)c(Cl)c2)c2ccccc21` (stereo not given), the inhibition was determined as 5.49%.
